# Assay results taken from PubChem BioAssay AID485364 (National Center for Advancing Translational Sciences (NCATS), 2010).
# The whole screen tested about 360,000 compounds, of which about 11,000 (3.1%) were called active. About 4% were inconclusive and are not listed. Calls come from the whole dose curve; as a rule, active = well fitted inhibition curve with a large enough effect; inconclusive = small, poorly fitted or top-dose-only effect; inactive = no such curve, though single readings can be large or run the other way. Shown is part of a subset that was picked to be rich in actives.
# Molecular target: Schistosoma mansoni thioredoxin glutathione reductase (TGR) (UniProt Q962Y6)
# Test: qHTS Assay for the Inhibitors of Schistosoma Mansoni Peroxiredoxins; note: nearly all actives have a fitted effect of over 60% in size
# Details: purified TGR, DTNB reduction, TNB absorbance 405 nm; series mostly up to 114 µM; activity change, negative = inhibition: at the top concentration
# Method in brief: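 Kinetic colorimetric format: TGR-catalysed, NADPH-driven DTNB reduction monitored via TNB absorbance. Enzyme dispensed at 20 nM; compound exposure 15 min at room temperature before reaction start.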
# % is set by controls: 0 for no effect and ±100 for the full control effect; potency is the fitted concentration of half-maximal effect.
Compound,"activity change, negative = inhibition",Potency
CCc1ccc(NC(=O)CSc2nc3c([nH]c4ccccc43)c(=O)n2-c2cccc(OC)c2)cc1,7.94% (inactive),–
COc1ccc(Br)cc1CNC(=O)c1cc(=O)[nH]c2ccc(S(=O)(=O)N3CCCC3)cc12,-2.46% (inactive),–
CCOc1ccc(CNC(=O)c2ccc(CS(=O)c3ccccc3)o2)cc1 (stereo not drawn),0.329% (inactive),–
Cc1nn2c(c1-c1ccccc1)N=C(c1ccco1)CC2c1ccccc1 (stereo not drawn),–,10 µM (active)
O=C(/C=C/c1ccccc1)Nc1cc(-c2nc3cc(Cl)ccc3o2)ccc1Cl,-1.37% (inactive),–
O=C(CSc1nc(=O)[nH]c2c1CCCC2)Nc1cc(C(F)(F)F)ccc1Cl,-0.322% (inactive),–
Cc1ccc(C)c(N2CCN(C(=O)Cc3c(C(=O)O)c(C)cn3C)CC2)c1,-12% (inactive),–
O=C(COC(=O)CCC(=O)c1cccs1)NCc1ccco1,–,25.1 µM (active)
COc1cccc(NC(=O)N2CCCC2C(=O)NC2CCCCC2)c1 (stereo not drawn),4.18% (inactive),–
CCc1cccc(NC(=O)c2cc(-c3ccccc3)n[nH]2)c1,-7.19% (inactive),–
CCCc1cc(-c2nc(-c3ccc(C)cc3)cs2)ccn1,-0.4% (inactive),–
CCOC(=O)c1c(S(=O)(=O)NCC(=O)Nc2ccc(Cl)c(C(F)(F)F)c2)c(C)n(C)c1C,-8.26% (inactive),–
Cc1ccc(-c2nnc(SCc3ccccc3C)o2)cc1,-5.42% (inactive),–
CC(=O)n1c(C=Nc2ccccc2)c(O)c2ccccc21,-12.4% (inactive),–
Cc1ccccc1CN1C[C@@H]2C[C@@H](c3ccc4nsnc4c3)N3CCC[C@@]23C1=O,-34% (inactive),–
NS(=O)(=O)c1ccc(-c2ccc(/C=C3\SC(=O)NC3=O)o2)cc1,-18.6% (inactive),–
O=C(CSc1nc(Nc2ccc(F)c(F)c2)c2ccccc2n1)c1ccc(Cl)cc1,-0.95% (inactive),–
CCN1CCN(C(=O)C2CCCN(S(=O)(=O)c3ccc(OC)c(OC)c3)C2)CC1 (stereo not drawn),3.29% (inactive),–
O=C(CCN1CCCCC1)N=Nc1c(O)[nH]c2ccccc12,–,11.2 µM (active)
CC(=O)Nc1ccc2nc(SCCOc3cc(C)cc(C)c3)sc2c1,-10.3% (inactive),–
CC(C)C1C2=C(CC(C)(C)CC2=O)ON1c1ccccc1 (stereo not drawn),–,28.2 µM (active)
O=C(NC(=S)Nc1ccccc1C(=O)O)c1ccc(-c2ccc(Br)cc2)o1,–,3.55 µM (active)
CCN(CC)C(=O)CSc1nc2ccsc2c(=O)n1Cc1ccccc1Cl,2.09% (inactive),–

Compound,"activity change, negative = inhibition",Potency
Cc1cccc(NC(=O)CSc2nc3c([nH]c4ccccc43)c(=O)n2-c2cc(C)cc(C)c2)c1,4.01% (inactive),–
COC(=O)/C=C\C(=O)Nc1cccc([N+](=O)[O-])c1,–,0.794 µM (active)
Cc1nc2c(c(C)nn2-c2ccccc2)c(C)c1CCC(=O)NCCc1ccc(Cl)cc1,2.65% (inactive),–
CCOc1ccc(N(CC)S(=O)(=O)N2CCCC(C(=O)Nc3ccc(C(C)=O)cc3)C2)cc1 (stereo not drawn),8.08% (inactive),–
O=C(O)c1ccc2c(c1)N(Cc1ccc(F)cc1)C(=O)c1ccccc1S2=O (stereo not drawn),6% (inactive),–
Cc1ccc(C)c(Cn2c(CCCNC(=O)C3CCCCC3)nc3ccccc32)c1,19% (inactive),–
COc1ccc(CNC(=O)Cn2nnc(-c3ccc(S(C)(=O)=O)cc3)n2)cc1,-1.93% (inactive),–
CC1CSc2nnc(CCc3ccccc3)n21 (stereo not drawn),-29.9% (inactive),–
COc1ccccc1-n1c(-c2ccc(C)cc2)cn2c3c(=O)n(C)c(=O)n(C)c3nc12,-0.306% (inactive),–
O=S(=O)(NCCS(=O)(=O)N1CCN(c2ccccc2)CC1)c1ccc(Cl)cc1,-1.31% (inactive),–
O=C(COc1ccccc1Cl)N1N=C(c2cccs2)CC1c1ccco1 (stereo not drawn),–,35.5 µM (active)
CN(C)N=Nc1ccc2nc[nH]c2c1,–,39.8 µM (active)
COc1ccc(C(=O)c2oc3ccccc3c2NC(=O)COc2cccc(C)c2)cc1,0.199% (inactive),–
CCOC(=O)c1ccc(NC(=O)CCn2cnnn2)cc1,–,89.1 µM (active)
O=C1CCCC(O)=C1N=Nc1ccc(S(=O)(=O)N2CCOCC2)cc1,–,44.7 µM (active)
COc1ccc(CNC(=O)c2cc3c(=O)[nH]c4ccc(C)cc4c3s2)c(OC)c1,8.13% (inactive),–
Cc1ccc(Cn2c(CCCNC(=O)C3CCCCC3)nc3ccccc32)cc1,-13.8% (inactive),–
COc1ccccc1NC(=O)c1sc2nc(C)c(C(=O)Nc3ccc(Cl)cc3)c(-c3ccc(Br)cc3)c2c1N,2.29% (inactive),–
CCC1=C/C(=C\c2ccc3c(c2)OCO3)C(=O)S1,–,28.2 µM (active)
O=C(CC1C(=O)NCCN1Cc1ccc(-c2ccccc2)cc1)NCC1CCOCC1 (stereo not drawn),-27.6% (inactive),–
COc1cc(/C=N/O)cc(Br)c1OS(=O)(=O)c1ccc(C)cc1,12.5% (inactive),–
C#CCOCCOCCOCCNc1nc(N2CCN(C(=O)[C@H](Cc3ccc(O)cc3)n3cc(C(N)CC(C)C)nn3)CC2)nc(N2CCN(C(=O)[C@H](CCC(=O)O)n3cc(C(N)[C@H](C)CC)nn3)CC2)n1 (stereo partly drawn),-25.3% (inactive),–
Cc1ccc(-n2nc(-c3ccco3)cc2C(=O)NCc2cccnc2)cc1,–,3.55 µM (active)

Compound,"activity change, negative = inhibition",Potency
O=C(Cn1c(=O)n(Cc2cccs2)c(=O)c2cccnc21)Nc1ccc(F)cc1,-3.83% (inactive),–
CCc1cccc(NC(=O)CN(C)S(=O)(=O)c2ccc3[nH]c4c(c3c2)CCCC4)c1,-3.12% (inactive),–
CC(C)Oc1ccc(CNC(=O)C2CCN(c3nc4ccccc4n(C)c3=O)CC2)cc1,1.86% (inactive),–
CCOC(=O)c1cc2c(=O)n3ccccc3nc2n(CC2CCCO2)c1=NC(=O)c1ccccc1F (stereo not drawn),-6.92% (inactive),–
COc1ccc(N2C(=O)CNC2=S)cc1,-1.27% (inactive),–
COc1ccc(C2CC(c3cccs3)=NN2c2nc(C)c(C(C)=O)s2)cc1OC (stereo not drawn),0.274% (inactive),–
Cn1c(=O)c(Sc2ccc(Cl)cc2)c(O)c2ccccc21,-12.3% (inactive),–
O=C(OCN1C(=O)c2ccccc2C1=O)/C(=C\c1ccco1)NC(=O)c1ccccc1,-54.4% (inactive),–
CCC(CC)c1nn2cc(-c3ccccc3)nc2s1,12.9% (inactive),–
Cc1ccccc1NC(=S)Nc1cccc([N+](=O)[O-])c1,–,44.7 µM (active)
COc1ccc(CC(=O)Nc2ccc(-c3nc4ccccc4s3)c(C)c2)cc1,6.41% (inactive),–
CC(C)N1C(=O)N(c2ccccc2)C(C)(O)CC1(C)C (stereo not drawn),0.967% (inactive),–
CCn1c2c(c(=O)n3ncc(C(=O)N4CCN(c5ccccc5)CC4)c13)CN(Cc1ccc(OC)cc1)CC2,-22.6% (inactive),–
CC1=C(C(=O)Nc2ccccc2Cl)C(c2cccs2)n2ncnc2N1 (stereo not drawn),1.5% (inactive),–
Cc1cc(N=Nc2ccc3ccccc3c2)ccc1O,9.38% (inactive),–
COc1ccccc1NC(=O)CSC1=Nc2ccccc2C2=NC(CC(=O)NCc3cccs3)C(=O)N12 (stereo not drawn),3.93% (inactive),–
CCN(CC)S(=O)(=O)c1ccc2c(c1)nc(CN(C)C(=O)Nc1ccc(Cl)cc1)n2C,4.09% (inactive),–
O=C(C1CCC(Cn2c(=O)c3sccc3n(Cc3ccccc3F)c2=O)CC1)N1CCCCC1 (stereo not drawn),19% (inactive),–
Cc1ccccc1CNC(=O)CCc1cn(Cc2ccccc2C)c2ccccc12,-3.66% (inactive),–
Cc1nc2ccccc2c(-c2ccccc2)c1C(=O)c1ccccc1,-13.7% (inactive),–
CCn1c(SC)nc(O)c(C(c2ccc(OC)c(O)c2)c2c(O)nc(SC)n(CC)c2=O)c1=O,–,3.98 µM (active)
CCOc1ccc2nc(N3CCC(C(=O)Nc4cc(C)ccc4C)CC3)sc2c1,4.2% (inactive),–
